These results are taken from PubChem BioAssay (NCATS).

Results filed as inconclusive are left out. Where a call stands in place of a potency, no number is given. Activity calls are given as the source filed them. Calls come from the whole dose curve; as a rule, active = well fitted cell-killing curve with a large enough effect; inconclusive = small, poorly fitted or top-dose-only effect; inactive = flat fitted curve, though single readings scatter.
Potency is the fitted concentration of half-maximal effect.

The assay is described as follows: qHTS of pediatric cancer cell lines to identify multiple opportunities for drug repurposing: Primary screen for U-2 OS cells (AID 1347096). Note: nearly all actives have a fitted effect of over 50% in size. The settings on record: U-2 OS viability, CellTiter-Glo luminescence, 48 h; series mostly up to 46 µM. The text has this: Drug repurposing or repositioning has been offered as a strategy for drug development in oncology programs. This approach has special potential for childhood cancers and other rare or orphan diseases, where the expected return on new drug development has been a disincentive to pharmaceuticals.
In this project we exploit the poly-pharmacology of drugs to discover new indications via phenotypic screening of a panel of 19 well-characterized cell lines derived from solid tumors seen in children and adolescents. The goal is to identify approved drugs with previously unrecognized anticancer properties that has the potential to reveal new mechanisms and biological processes involved in carcinogenesis or drug resistance. We employed a titration-based paradigm (quantitative high-throughput screening or qHTS), where all compounds were tested at multiple concentrations for their effect on cell viability. Concentration-response curves (CRCs) were derived directly from the primary screen, and both potency and efficacy values were used to identify compounds with robust bioactivity profiles. We screened the NIH Chemical Genomics Center (NCGC) Pharmaceutical Collection (NPC) and Mechanism Interrogation Plate (MIPE) small molecule collections of approved and investigational compounds against these cell lines; and measured metabolically active cells after 48 hours of compound treatment as a proxy for cell viability.
Assay Submitter: Nathalia J. Martinez, National Center for Advancing Translational Sciences, National Institutes of Health, Rockville, MD, USA; email: natalia.martinez@nih.gov
[1] Shen, M et al. Quantitative high-throughput phenotypic screening of pediatric cancer cell lines identifies multiple opportunities for drug repurposing. Oncotarget 2017 Dec 19;9(4):4758-4772. PMID 29435139.
The cells were obtained from University of North Carolina (UNC), Pediatric Preclinical Testing Program (PPT), and Coriell Institute (CI).
qHTS cell viability assay:
Cells were assayed in growth media at a density of 500-1,000 cells/well. Five microliters of cells were dispensed into 1,536-well, white, solid-bottom, TC-treated plates (Greiner Bio One) using a multidrop dispenser and incubated at 37 degrees C, 5% CO2, under a humidified atmosphere for 5 hours. Twenty-three nanoliters of compounds and controls (neutral control DMSO or positive control bortezomib at final concentration of 2.3 µM) were subsequently transferred by Kalypsys pintool. For primary screens, the MIPE collection was tested at 11-point dilutions (final concentrations range from 0.78 nM to 46 µM) and the NPC collection at 8-point dilutions (final concentrations range from 0.59 nM to 46 µM). Compounds tested in follow-up screens were assayed at 11-point dilutions. Cells were incubated for 48 hours, followed by addition of 3 µL of CellTiter-Glo (Promega). After a 15 min incubation at room temperature, samples were analyzed for luminescence intensity using a ViewLux High-throughput CCD imager equipped with clear filters.
As to `CCc1cc(S(=O)(=O)O)c2cc(C(C)C)cccc1-2`, the Potency result is “inactive”.
Then `O=C(CO)[C@@H](O)[C@H](O)[C@@H](O)CO`, with “inactive”; and `Nc1nc(=O)n([C@@H]2O[C@H](CO)[C@@H](O)[C@@H]2F)cc1I`, with “inactive”; and `CCCCCCn1c(=O)c2c(ncn2C)n(C)c1=O`, with “inactive”.
The value for `Cn1cc(S(C)=O)c(=O)c2ccc(F)cc21` (stereo not given) was “inactive”; that for `O=C(CCOCCOCCOCCOCCC(=O)Nc1c(I)cc(I)c(C(=O)O)c1I)Nc1c(I)cc(I)c(C(=O)O)c1I` was “inactive”; that for `Cc1ncc([N+](=O)[O-])n1C` was “inactive”.
The value for `NS(=O)(=O)c1ccc(N2CCCCS2(=O)=O)cc1` was “inactive”.
With `CO/N=C(/C(=O)N[C@@H]1C(=O)N2C(C(=O)[O-])=C(C[n+]3ccn4ncccc43)CS[C@H]12)c1nsc(N)n1`, the Potency entry is “inactive”.
Then `Clc1ccc2c(c1)Nc1ccccc1S2`, with “inactive”.
Then `CC(=O)OCC[N+](C)(C)C`, with “inactive”; and `c1ccc2c(c1)CCc1ccccc1N2`, with “inactive”; and `CO[C@@H]1[C@@H](O[C@@H]2O[C@H](C)[C@@H](O[C@H]3C[C@@](C)(O)[C@@H](O)[C@H](C)O3)[C@H](N(C)C)[C@H]2O)[C@@H](CC=O)C[C@@H](C)[C@@H](O[C@@H]2CC[C@H](N(C)C)[C@@H](C)O2)/C=C/C=C/C[C@@H](C)OC(=O)C[C@H]1OC(C)=O`, with “inactive”.
Then `O=C(Oc1ccccc1)c1ccccc1O`, with “inactive”.
On to `CCN(CC)C(=O)C1CN2CCc3cc(OC)c(OC)cc3C2CC1OC(C)=O` (stereo not given), for which the Potency entry was “inactive”.
Then `COc1ccc2c(c1)c(CC(=O)OC/C=C(\C)CC/C=C(\C)CCC=C(C)C)c(C)n2C(=O)c1ccc(Cl)cc1`, with “inactive”; and `O=C(O)Cn1cnnn1`, with “inactive”.
`O=C1CC[C@H](C(=O)N2CCCCC2)N1`: the Potency entry was “inactive”.
Then `CCOC(=O)Oc1ccc(CCNC(=O)[C@H](CCSC)NC(C)=O)cc1OC(=O)OCC`, with “inactive”; and `COC(=O)c1ccc(NC(C)=O)cc1OC`, with “inactive”; and `CCCc1ccc(OCC(=O)N2CCN(C(=O)COc3ccc(CCC)cc3OC)CC2)c(OC)c1`, with “inactive”.
As to `CCc1cccc2c(CCO)c[nH]c12`, the Potency entry is “inactive”.
For `CCCCN(CCN(CCCC)C(=O)N1CCOCC1)C(=O)N1CCOCC1`, the Potency result is “inactive”.
The value for `CC(=O)Nc1ccn(C2COC(COC(=O)c3ccccc3)O2)c(=O)n1` (stereo not given) was “inactive”; that for `O=C(CCCCCCCCC#CI)Oc1ccccc1` was “inactive”; that for `CCOc1c(N2CCOCC2)cnn(C)c1=O` was “inactive”.
On to `Nc1ccc([N+](=O)[O-])c(C(F)(F)F)c1`, for which the Potency entry was “inactive”.
The value for `Cc1c(F)cc2c(=O)c(C(=O)O)cn3c2c1CCC3C` (stereo not given) was “inactive”; that for `COC(=O)c1cc(Cl)c(NC(C)=O)cc1OC` was “inactive”.
Then `C1N2CN3CN1CN(C2)C3`, with “inactive”; and `CCOC(=O)[C@H](CCc1ccccc1)N[C@@H](C)C(=O)N(CC(=O)O)C1Cc2ccccc2C1`, with “inactive”.
Turning to `COc1ccc2nc(SCc3ncc(C)c(OC)c3C)[nH]c2c1`, the Potency entry was “inactive”.
Then `NCC(=O)O`, with “inactive”; and `Cc1cc2nc3ccc(=[N+](C)C)cc-3sc2cc1N`, with 21.1 µM (active).
Then `CCCCNc1ccc(C(=O)OCCN(CC)CC)cc1`, with “inactive”; and `Cc1nc2n(c(=O)c1CCN1CCC(C(=O)c3ccc(F)cc3)CC1)CCS2`, with “inactive”.
Then `C=CCNc1nc(NCC=C)nc(N2CCN(C(c3ccc(F)cc3)c3ccc(F)cc3)CC2)n1`, with “inactive”; and `CCOC(=O)NNc1ccc(N(CC)CC(C)O)nn1` (stereo not given), with “inactive”.
Regarding `CC(C)C(C)(C)C(C)(C)C(C)(C)S`, the Potency entry is “inactive”.
With `CC(=O)O[C@@H]1C(=O)O[C@@H]2[C@H]1OC(=O)[C@@H]2OC(C)=O`, the Potency entry was “inactive”.
